# Values joined by “and” are separate entries in the source; they are usually repeats but may differ in a detail not shown here. Equal entries are not always repeated. This is part of a sample that, as a whole, favours compounds with a hit. Of some 83,000 tested, about 20% had one in any assay.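 Compound tested at a single concentration for 48 hours in 96-well plates; a percent growth value below 10 was scored as active.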 A number with no mark means an inactive call. Active and inactive are the calls of the source. Where a SMILES comes first, the peptide text is derived from it. [ ]: non-standard residue; d: D form. ξ: configuration not given here. ξV = CC(C)C(N)C(=O)O
# Test system: NCI-H322M lung
# Assay: NCI-60 one-dose screen, 48 h (100 = growth as untreated, 0 = no growth, -100 = all killed)
# Conditions: 0.0025 µM
# Experimental: Growth inhibition of the NCI-H322M human Non-Small Cell Lung tumor cell line is measured as a screen for anti-cancer activity. Cells are grown in 96 well plates and exposed to the test compound for 48 hours. Compounds are tested at a single concentration, which is 10^-5 M for most compounds. The reported endpoint is percent growth (GI% or GIPRCNT), where numbers from 0 - 100% represent growth inhibition, and numbers from -100% - 0 represent cell death. For example, a value of 40 represents 60% growth inhibition. A value of 0 means no net growth occurred over the course of the experiment. A value of -40 indicates 40% of cells at the beginning of the experiment died by the end of the experiment. A value of -100 means all cells are dead at the end of the experiment.
# NCI-60 Human Tumor Cell Lines Screen was performed using the standard one-dose NCI protocol, which is described in more detail at https://dtp.cancer.gov/discovery_development/nci-60/default.htm.
# Compounds with GIPRCNT values below 10 were considered active. Activity score was based on GIPRCNT using the following formula: […]
# Score is 0 for GIPRCNT values of 100 or above, 50 for GIPRCNT values of 0, and 100 for GIPRCNT values of -100.
row,SMILES,growth
1,COc1cccc2c1C(=O)c1c(O)c3c(c(O)c1C2=O)C[C@@](O)(C(=O)CO)C[C@@H]3OC1CC(N)C(O)C(C)O1 (stereo not given in full),86.8%

# Same assay, conditions: 1 µM
row,SMILES,growth
1,COc1cccc2c1C(=O)c1c(O)c3c(c(O)c1C2=O)C[C@@](O)(C(=O)CO)C[C@@H]3OC1CC(N)C(O)C(C)O1 (stereo not given in full),63.4%

# Same assay, conditions: 2.5 µM
row,SMILES,growth
1,COc1cccc2c1C(=O)c1c(O)c3c(c(O)c1C2=O)C[C@@](O)(C(=O)CO)C[C@@H]3OC1CC(N)C(O)C(C)O1 (stereo not given in full),101%

# Same assay, conditions: 10 µM
row,SMILES,growth
1,CC(=O)OCC(OC(C)=O)C(OC(C)=O)C(OC(C)=O)C(OC(C)=O)C(/C=N/Nc1ccccc1)=N/Nc1ccccc1 (stereo not given),65%
2,CO[C@H](C(=O)[C@@H](O)[C@@H](C)O)[C@@H]1Cc2cc3cc(OC4CC(OC5CC(O)C(O)C(C)O5)C(O)C(C)O4)c(C)c(O)c3c(O)c2C(=O)[C@H]1OC1CC(OC2CC(OC3CC(C)(O)C(O)C(C)O3)C(O)C(C)O2)C(O)C(C)O1 (stereo not given in full),5.87% (active)
3,Cc1nc(N=C(N)N)nc2ccc3ccccc3c12,-3.99% (active)
4,CCCCCC(C)c1ccc(O)c(C)c1 (stereo not given),99.3%
5,CS(=O)(=O)OC1CC(n2ccc(=O)[nH]c2=O)OC1COC(c1ccccc1)(c1ccccc1)c1ccccc1 (stereo not given),89.1%
6,O=c1ccn(C2CC(O)C(COC(c3ccccc3)(c3ccccc3)c3ccccc3)O2)c(=O)[nH]1 (stereo not given),87.5%
7,CCCCCCCCCCSC(=N)N,88.7%
8,COc1c(O)cc2oc3cc(O)c(CC=C(C)C)c(O)c3c(=O)c2c1CC=C(C)C,83.6%
9,Clc1cc(Cl)c(Cl)nn1,109%
10,CCN1/C(=C/C=C/C=C/c2sc3ccccc3[n+]2CC)Sc2ccccc21,5.13% (active)
11,Oc1ccc(N=Nc2ccccn2)c(O)c1,31.6%
12,O=C(/C=C/c1cccnc1)c1ccccc1,113%
13,COC(=O)C1C(O)C(C)C(O)C(C)C=C(C)C2=C3C(=C(C)C(=O)c4c(O)c(c(C)c(OC(C)=O)c43)NC(=O)C(C)=C/C=C\C(C)C(O)C(C)C1O)OCO2 (stereo not given),140%
14,COc1cccc2c1C(=O)c1c(O)c3c(c(O)c1C2=O)C[C@@](O)(C(C)=O)C[C@@H]3OC1CC(N)C(O)C(C)O1 (stereo not given in full),3.64% (active)
15,O=C(/C=C/c1ccccn1)c1ccccc1,88.8%
16,O=[N+]([O-])C1=C(c2ccccc2)SC=C(c2ccccc2)S1,92.4%
17,O=C1C=C(O)c2ccccc2C1=O.[Ag],99%
18,O=C1C=CC(=CC=C2C=CN(CCCCCCCCCCCO)C=C2)C=C1,92.4%

row,SMILES,growth
1,CCC(C)(C)c1cc(O)c(C(C)(C)CC)cc1O,45.6%
2,Cc1cc(NS(=O)(=O)c2ccc(N=Nc3cc(N=Nc4ccc(S(=O)(=O)Nc5cc(C)nc(C)n5)cc4)c4c(NC(=O)C(Cl)Cl)cccc4c3OC(=O)C(Cl)Cl)cc2)nc(C)n1 (tested in a mixture with another compound),94.9% and 87.3%
3,CCN(CC)c1ccc(NC(C(=O)c2ccccc2)c2ccccc2)cc1 (stereo not given),82.9%
4,COC1OCC(O)C(O)C1O (stereo not given),99.8%
5,COc1cccc2c1C(=O)c1c(O)c3c(c(O)c1C2=O)C[C@@](O)(C(=O)CO)C[C@@H]3OC1CC(N)C(O)C(C)O1 (stereo not given in full),13.9%
6,CN1CCN(CCCN2c3ccccc3Sc3ccc(C(F)(F)F)cc32)CC1,69.7%
7,NC(=O)SCC(=O)NNc1ccccc1,94.8%
8,CC(C)(C)CC(C)(C)c1ccc(OCCO)cc1,115%
9,CC1=CC(C)=Nc2ccc(Cl)cc2N1,102%
10,O=C1NC(=O)c2cc([N+](=O)[O-])ccc21,99%
11,CC(C)C(NC(=O)CN)C(=O)O (stereo not given) (H-Gly-[ξV]-OH),100% and 105%
12,CSC1SCC2C(=O)N(C)C(C(C)C)C(=O)OCC(NC(=O)c3cnc4ccccc4n3)C(=O)NC(C)C(=O)N(C)C1C(=O)N(C)C(C(C)C)C(=O)OCC(NC(=O)c1cnc3ccccc3n1)C(=O)NC(C)C(=O)N2C (stereo not given),9.51% (active)
13,O=C(C(=Cc1ccccc1)C(=O)c1ccccc1)c1ccccc1,89.6% and 110%
14,CC[N+](CC)=c1ccc2nc3c(cc(N)c4ccccc43)oc-2c1,-46.5% (active)
15,NC1=C(Cl)C(=O)c2ccccc2C1=O,98.6%
16,CCCCCCCCCCCCSC(=NC)NC,52.8% and 95.6%
17,CC(=O)Nc1cc(C)ccc1C,96%
18,NNc1c2ccccc2nc2ccccc12,75.9%

# Same assay, conditions: 100 µM
row,SMILES,growth
1,O=c1ccn(C2CC(O)C(COC(c3ccccc3)(c3ccccc3)c3ccccc3)O2)c(=O)[nH]1 (stereo not given),68.8%

# Source: PubChem BioAssay (NCI)
